In PubChem BioAssay:
Calls of active or inactive are those of the source.

Tested on: XIP peptide (Xip251-270) binding
Assay: XIP fragment 251-270 binding compounds – biochemical, small-molecule microarray, fluorescence 635/667 nm, 0.1 µg/mL protein, primary screen (AID 1182)
Settings: fluorescent protein binding, 635 nm, higher = more signal, called active from +8 up or from −8 down

Row | SMILES | composite z-score
1 | COC(=O)c1c(CC[C@@H](CO)NC(=O)N[C@@H](Cc2ccccc2)Cn2cc(-c3cncn3C)nn2)oc(C(C)=O)c1C(=O)OC | 0.606 (inactive)
2 | COC(=O)Cn1c(C(=O)N(C)C)cc2c1C[C@H]1CN(C(=O)c3ccccc3)[C@@](Cc3ccc(OC)cc3)(C(=O)OC)[C@@H]21 | 1.28 (inactive)
3 | CCCC=C(CCC)[C@@H](NS(=O)(=O)c1ccc(Cl)cc1)c1ccccc1 | -0.641 (inactive)
4 | COc1ccc(CCNC(=O)[C@@H]2c3ccccc3C(=O)N(CC34CC5CC(CC(C5)C3)C4)[C@H]2c2ccc(CO)cc2)cc1 | 1.92 (inactive)
5 | NC(=O)N1C(=O)C2C(C1=O)C1C=C(CCCO)C2C(c2ccc(CN3CCCC3)cc2)N1Cc1cccc(OC(F)(F)F)c1 (stereo not given) | 0.106 (inactive)
6 | COc1ccc([Si](C)(C)[C@H]2[C@H](CCn3cc([C@H](O)c4ccccc4)nn3)O[C@@]3(C(=O)N(c4ccccc4)c4ccccc43)[C@@H]2C)cc1 | -0.292 (inactive)
7 | CCCC=C(CCC)[C@@H](NC(=O)c1ccccc1)c1ccc(C(=O)OC)cc1 | -0.0026 (inactive)

Tested on: XIP peptide (Xip251-270)
Assay: compounds binding XIP fragment 251-270 – biochemical, small-molecule microarray, fluorescence 635/667 nm, 0.5 µg/mL protein, primary screen (AID 1183)
Settings: fluorescence 635 nm, higher = more signal

Row | SMILES | composite z-score
8 | COC(=O)[C@@]1(Cc2ccc(F)cc2)[C@H]2c3cc(C(=O)N(C)C)n(CCN4CCOCC4)c3C[C@H]2CN1C(=O)c1ccccc1 | 0.811
9 | C[N+](C)(C)CCCCCCNC(=O)[C@@H]1C[C@@H]2C(=O)N[C@@H](Cc3ccccc3)C(=O)N2[C@@H]1c1ccc(O)cc1 | 0.841
10 | CO[C@H]1O[C@H](CO)[C@@H](OC(=O)Nc2ccc(C(F)(F)F)cc2)[C@H](OC(=O)Nc2ccccc2-c2ccccc2)[C@@H]1OC(=O)Nc1ccccc1-c1ccccc1 | 0.827
11 | C=C(CCCC)/C(=C/C[C@H](OC(C)=O)c1cccc(OCCO)c1)c1cc(C(=O)OC)ccc1OC | -0.185
12 | COc1ccc([Si](C)(C)[C@H]2[C@H](CCn3cc([C@H](O)c4ccccc4)nn3)O[C@@]3(C(=O)N(C)c4c(Br)cc(C)cc43)[C@@H]2C)cc1 | 0.586
13 | COCCOC(=O)N1C(=O)[C@@]2(c3cc(C#CC4(O)CCCCCC4)ccc31)[C@H](C(=O)N1CCc3cc(OC)c(OC)cc3C1)[C@H]1C(=O)O[C@H](c3ccccc3)[C@H](c3ccccc3)N1[C@@H]2c1ccc(O)cc1 | 0.762
14 | C=CCOC(=O)[C@H]1[C@@H]2C(=O)O[C@@H](c3ccccc3)[C@@H](c3ccccc3)N2[C@@H](c2ccc(OCCOC(=O)[C@H]3C[C@H]4C(=O)NCC(=O)N4[C@H]3c3ccc(O)cc3)cc2)[C@]12C(=O)Nc1ccc(I)cc12 | 0.7
15 | COCCOC(=O)N1C(=O)[C@@]2(c3cc(C#CC4=CCCCC4)ccc31)[C@H](c1ccc(OCCO)cc1)N1[C@H](c3ccccc3)[C@H](c3ccccc3)OC(=O)[C@H]1[C@@H]2C(=O)N1CCCCCCC1 | 0.822
16 | CCOC(=O)C1=C(C(=O)OCC)N(S(=O)(=O)CC[Si](C)(C)C)[C@H](c2ccccc2)CC1 | 0.201
17 | C=CCC(OC(C)=O)[C@@H]1[C@@H](N(Cc2cc3ccccc3o2)C(=O)c2ccc(-c3ccccc3)cc2)c2cc(OCCCO)ccc2N1C(=O)c1ccc2ccccc2n1 (stereo not given in full) | -0.317
18 | O=C1O[C@@H](c2ccccc2)[C@@H](c2ccccc2)N2[C@@H](c3ccc(O)cc3)[C@]3(C(=O)Nc4ccc(C#CC5=CCCCC5)cc43)[C@@H](C(=O)N3CCCCCCC3)[C@H]12 | 0.816
19 | COCCOC(=O)N1C(=O)[C@@]2(c3cc(C#CCC(C(=O)OC)C(=O)OC)ccc31)[C@H](C(=O)N1CCc3cc(OC)c(OC)cc3C1)[C@H]1C(=O)O[C@H](c3ccccc3)[C@H](c3ccccc3)N1[C@@H]2c1ccc(O)cc1 | 0.676
20 | C=C(/C(=C/C[C@H](OC(=O)c1ccncc1)c1ccccc1OCCO)c1cc(C(=O)OC)ccc1OC)C(C)C | 0.605
21 | NCCCC[C@@H]1NC(=O)[C@H]2C[C@@H](C(=O)O)[C@@H](c3cccc(OCCO)c3)N2C1=O | 0.86
22 | CCCCN1CC=CC23O[C@@H]4/C=C\CCC(C)OC(=O)C4[C@H]2C(=O)N(C(C)CO)[C@@H]3C1=O (stereo not given in full) | -0.369
23 | CC(=O)c1ccc(C(O)C2C=CC3C(=O)NC(=O)C3N2Nc2ccc(Cl)cc2Cl)cc1 (stereo not given) | 0.02
24 | C[N+](C)(C)CCCC[C@@H]1NC(=O)[C@H]2C[C@@H](C(=O)NCCCCCNC(=O)CS)[C@@H](c3ccc(O)cc3)N2C1=O | 0.696
25 | CN(C)CCCCNC(=O)[C@H]1C[C@H]2C(=O)N[C@@H](Cc3ccccc3)C(=O)N2[C@H]1c1cccc(OCCO)c1 | -0.0022
